This note sets out measurements from PubChem BioAssay.

Values without a mark were called inactive. Activity calls are given as the source filed them. Unless noted, no stated cut-off is given here; in the data, active means inhibition above about 30%; inactive means the rest.

In general, inhibition refers to the drop in the measured response relative to a control, in per cent.

For one assay, the target named is Nuclear receptor coactivator 3 (Homo sapiens) (UniProt Q9Y6Q9). The assay is described as follows: NCOA3 GAL4-fusion reporter inhibition – cell-based, luminescence, quadruplicate, confirmation (AID 588792;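 active means mean inhibition over 43.08%, the solvent-only control mean plus 3 SD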;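 further: 0% = DMSO treated cells and 100% = gossypol at 36 µM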). As to conditions: HEK293 GAL4-SRC3 luciferase reporter, at 3.6 µM, hits give high values. A general note: A reporter such as luciferase makes a cellular process visible.
Chain of Nuclear receptor coactivator 3 (Homo sapiens) (Q9Y6Q9 whole entry, looked up, the tested form may be a part): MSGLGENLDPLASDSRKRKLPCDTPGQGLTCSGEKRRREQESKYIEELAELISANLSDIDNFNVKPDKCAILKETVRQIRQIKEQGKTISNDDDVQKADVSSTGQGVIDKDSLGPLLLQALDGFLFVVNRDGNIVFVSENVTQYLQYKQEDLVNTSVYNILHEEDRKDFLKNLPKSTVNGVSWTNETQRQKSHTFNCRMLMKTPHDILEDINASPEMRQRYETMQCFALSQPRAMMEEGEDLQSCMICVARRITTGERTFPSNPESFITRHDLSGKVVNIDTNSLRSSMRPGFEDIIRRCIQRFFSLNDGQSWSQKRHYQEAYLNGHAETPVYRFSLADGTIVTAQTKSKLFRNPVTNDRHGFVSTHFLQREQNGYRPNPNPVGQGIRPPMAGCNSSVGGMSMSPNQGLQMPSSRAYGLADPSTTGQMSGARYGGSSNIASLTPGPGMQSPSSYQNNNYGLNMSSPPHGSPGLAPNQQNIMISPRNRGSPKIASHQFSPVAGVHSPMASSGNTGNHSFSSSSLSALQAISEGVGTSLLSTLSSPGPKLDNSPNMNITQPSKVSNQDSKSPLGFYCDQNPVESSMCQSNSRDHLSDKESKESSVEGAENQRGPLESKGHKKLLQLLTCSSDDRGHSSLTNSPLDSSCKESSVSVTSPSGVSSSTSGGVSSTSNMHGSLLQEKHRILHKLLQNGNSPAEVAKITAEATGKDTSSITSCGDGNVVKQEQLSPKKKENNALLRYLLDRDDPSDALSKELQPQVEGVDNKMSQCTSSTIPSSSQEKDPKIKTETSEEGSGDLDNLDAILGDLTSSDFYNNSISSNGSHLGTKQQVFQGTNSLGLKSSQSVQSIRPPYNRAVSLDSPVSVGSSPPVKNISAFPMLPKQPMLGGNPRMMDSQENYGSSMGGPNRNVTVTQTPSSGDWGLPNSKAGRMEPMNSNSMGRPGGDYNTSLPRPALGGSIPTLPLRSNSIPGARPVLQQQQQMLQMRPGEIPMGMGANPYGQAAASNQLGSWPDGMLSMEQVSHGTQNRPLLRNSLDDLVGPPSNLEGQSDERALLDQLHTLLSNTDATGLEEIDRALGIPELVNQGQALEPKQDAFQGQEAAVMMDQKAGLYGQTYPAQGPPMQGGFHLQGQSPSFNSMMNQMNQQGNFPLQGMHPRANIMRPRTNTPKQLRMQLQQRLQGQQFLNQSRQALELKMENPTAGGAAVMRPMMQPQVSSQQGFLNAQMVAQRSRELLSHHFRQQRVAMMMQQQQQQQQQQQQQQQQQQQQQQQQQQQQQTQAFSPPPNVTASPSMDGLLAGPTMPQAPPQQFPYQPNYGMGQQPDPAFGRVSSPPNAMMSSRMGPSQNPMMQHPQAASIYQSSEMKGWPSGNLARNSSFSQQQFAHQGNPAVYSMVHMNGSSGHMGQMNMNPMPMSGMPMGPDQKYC
Turning to `Cc1ccc(-c2c[n+](Cc3ccc(Cl)c(Cl)c3)c3n2CCC3)cc1`, the inhibition was 17.6%.

For `CCCCCCSc1ccc([C@H]2N[C@@](CC(C)C)(C(=O)OC)[C@H]3C(=O)N(C)C(=O)[C@@H]23)cc1OC`, the inhibition was 4.49%.

In the case of `O=C(c1ccc(S(=O)(=O)Cc2cc(F)ccc2F)c([N+](=O)[O-])c1)N1CCCCC1`, the inhibition is -2.8%.

For the compound `O=C(c1cc2sccc2n1Cc1ccccc1)N1CCN(c2nc3ccccc3s2)CC1`, the inhibition is 2.32%.

Take `CCC(C)c1ccc(NC(=S)N2CCN(C(=O)C3CCCO3)CC2)cc1` (stereo not drawn): the inhibition was 8.54%.

Consider `COc1cc(C(=O)NC2CCCc3c2cnn3-c2ccccc2F)cc(OC)c1OC` (stereo not drawn), for which the inhibition was 2.41%.

As to `Cc1ccc(S(=O)(=O)NC(=O)c2cc(C)n(-c3ccccc3)c2C)cc1`, the inhibition is -1.88%.

Regarding `CC(C)C[C@H](NC(=O)c1[nH]cnc1C(=O)N[C@@H](Cc1ccccc1)C(=O)OC(C)(C)C)C(=O)OC(C)(C)C`, the inhibition was 13.6%.

In the case of `Cc1ccccc1NC1=NCC(c2ccc([N+](=O)[O-])cc2)S1` (stereo not drawn), the inhibition is 18%.

Consider `O=C(CCN1CCN(c2ccccc2)CC1)Nc1ccc(Cl)cc1`, for which the inhibition was 3.39%.

Consider `O=C(N/N=C/c1ccccc1O)c1ccncc1`, for which the inhibition is 14.8%.

For `Cc1ccc(NC(=O)C2c3ccccc3-c3ccccc32)cc1`, the inhibition is 9.64%.

With `CCN(CC)CCOc1c(Br)ccc2c1sc1nc3n(c(=O)c12)CCC3`, the inhibition was -18.1%.

Regarding `COCC(C)n1c(SCC(=O)NC(=O)Cc2ccccc2)nc2ccccc2c1=O` (stereo not drawn), the inhibition is 19.1%.

Turning to `CCCOc1cccc(C(=O)Nc2cc(NC(=O)c3ccco3)ccc2OC)c1`, the inhibition is 10.8%.

`N#CCc1c[nH]c2ccc([N+](=O)[O-])cc12`: the inhibition is 24%.

Consider `CCC(=O)NC(c1cccs1)c1cc(Cl)c2cccnc2c1O` (stereo not drawn), for which the inhibition is 20.9%.

Turning to `CC1CCCCC1NC(=O)Cn1cnc2ccccc2c1=O` (stereo not drawn), the inhibition is 10.5%.

In the case of `Cc1cccc(OCC(=O)NCC(=O)N/N=C/c2ccc(O)cc2O)c1`, the inhibition was 15.4%.

`O=C(NC1CCCC1)C(c1ccncc1)N(Cc1ccccc1)C(=O)Cc1cccs1` (stereo not drawn): the inhibition is 2.62%.

Turning to `Cc1nnsc1-c1onc(C)c1C(=O)Nc1cc(Cl)cc(Cl)c1`, the inhibition was 15.8%.

Turning to `O=C(O)c1ccc(Cl)c(S(=O)(=O)NCc2cccnc2)c1`, the inhibition was 0.83%.

As to `Cc1cccc(C)c1NC(=O)c1ccc(-c2ccc(Cl)cc2Cl)o1`, the inhibition was 28.4%.

Consider `Cc1cccc(Nc2ncnc(N)c2[N+](=O)[O-])n1`, for which the inhibition was 24.9%.

For `CN(C)S(=O)(=O)c1cccc(-c2nn(-c3ccccc3)cc2/C=C(\C#N)c2nc3ccccc3[nH]2)c1`, the inhibition is 1.73%.

Regarding `O=C1OCCC1Sc1nnc(-c2ccc(Cl)cc2Cl)o1` (stereo not drawn), the inhibition was 0.88%.

As for `COc1ccc(-c2csc(NC(=O)c3ccc(S(=O)(=O)N4CCc5ccccc5C4)cc3)n2)cc1`, the inhibition is 25.1%.

Take `CC(=O)N(Cc1ccc(F)cc1)C1=C(NCc2ccccc2)C(=O)c2ccccc2C1=O`: the inhibition is 30.9%.

As to `COc1cc(C(=O)Nc2nc(-c3cccs3)cs2)cc(OC)c1OC`, the inhibition was -9.35%.

For `O=C(Nc1ccccc1C(=O)Nc1nnc(C(F)(F)F)s1)c1ccccc1Cl`, the inhibition is 12.3%.

As for `Cc1cccc(C2(c3cccc(C)c3)CC2C(=O)Nc2ccc([N+](=O)[O-])cc2O)c1` (stereo not drawn), the inhibition is 7.2%.

Consider `Cc1cccc(Nc2nc(N)c([N+](=O)[O-])c(N3CC(C)CC(C)C3)n2)c1` (stereo not drawn), for which the inhibition was 3.08%.

For `Clc1ccc(SCc2cc(N3CCOCC3)nc(-c3ccccn3)n2)cc1`, the inhibition is -5.99%.

Consider `Cc1cc(=O)oc2cc(NC(=O)COc3cccc(C(F)(F)F)c3)ccc12`, for which the inhibition is 7.34%.

As for `Cc1noc(C)c1CN1C(=O)NC2(CCCCCCC2)C1=O`, the inhibition is 0.62%.

Turning to `O=C(Nc1ccc(N2CCN(c3ncccc3C(F)(F)F)CC2)nc1)c1cccs1`, the inhibition was -7.92%.

On to `O=C(NCCc1ccccn1)C(F)(F)C(F)(F)C(F)(F)C(F)(F)C(F)(F)C(F)(F)C(F)(F)C(F)F`, for which the inhibition was 9.78%.

Turning to `Cc1ccc2occ(/C=N/NC(=O)c3ccccc3Br)c(=O)c2c1`, the inhibition was 40.7%.

Consider `CCSc1ccccc1C(=O)NCc1ccc2c(c1)OCO2`, for which the inhibition is 1.07%.

The subject of the next assay is transactivating tegument protein VP16 (Human herpesvirus 1), Gal4-VP16 luciferase reporter. In words: repression of VP16-driven luciferase reporter – cell-based, luminescence, high throughput, counter-screen for SRC3 inhibitor project (AID 588794). Conditions: mammalian cells, at 3.6 µM, hits give high values.
`Cc1ccc(-c2c[n+](Cc3ccc(Cl)c(Cl)c3)c3n2CCC3)cc1`: the inhibition is 25.3%.

For the compound `CCCCCCSc1ccc([C@H]2N[C@@](CC(C)C)(C(=O)OC)[C@H]3C(=O)N(C)C(=O)[C@@H]23)cc1OC`, the inhibition was -10.5%.

In the case of `O=C(c1ccc(S(=O)(=O)Cc2cc(F)ccc2F)c([N+](=O)[O-])c1)N1CCCCC1`, the inhibition was -0.48%.

Take `O=C(c1cc2sccc2n1Cc1ccccc1)N1CCN(c2nc3ccccc3s2)CC1`: the inhibition was 35.9% (active).

With `CCC(C)c1ccc(NC(=S)N2CCN(C(=O)C3CCCO3)CC2)cc1` (stereo not drawn), the inhibition is -1.88%.

`COc1cc(C(=O)NC2CCCc3c2cnn3-c2ccccc2F)cc(OC)c1OC` (stereo not drawn): the inhibition was 21%.

Take `Cc1ccc(S(=O)(=O)NC(=O)c2cc(C)n(-c3ccccc3)c2C)cc1`: the inhibition is -1.79%.

For the compound `CC(C)C[C@H](NC(=O)c1[nH]cnc1C(=O)N[C@@H](Cc1ccccc1)C(=O)OC(C)(C)C)C(=O)OC(C)(C)C`, the inhibition is 2.92%.

On to `Cc1ccccc1NC1=NCC(c2ccc([N+](=O)[O-])cc2)S1` (stereo not drawn), for which the inhibition was -2.52%.

Consider `O=C(CCN1CCN(c2ccccc2)CC1)Nc1ccc(Cl)cc1`, for which the inhibition was 1.2%.

Turning to `O=C(N/N=C/c1ccccc1O)c1ccncc1`, the inhibition was 13.7%.

On to `Cc1ccc(NC(=O)C2c3ccccc3-c3ccccc32)cc1`, for which the inhibition was 6.56%.

For the compound `CCN(CC)CCOc1c(Br)ccc2c1sc1nc3n(c(=O)c12)CCC3`, the inhibition was 2.47%.

For the compound `COCC(C)n1c(SCC(=O)NC(=O)Cc2ccccc2)nc2ccccc2c1=O` (stereo not drawn), the inhibition is -4.14%.

Consider `CCCOc1cccc(C(=O)Nc2cc(NC(=O)c3ccco3)ccc2OC)c1`, for which the inhibition was 2.92%.

In the case of `N#CCc1c[nH]c2ccc([N+](=O)[O-])cc12`, the inhibition was 20%.

With `CCC(=O)NC(c1cccs1)c1cc(Cl)c2cccnc2c1O` (stereo not drawn), the inhibition is 25.6%.

Regarding `CC1CCCCC1NC(=O)Cn1cnc2ccccc2c1=O` (stereo not drawn), the inhibition was -4.34%.

Turning to `Cc1cccc(OCC(=O)NCC(=O)N/N=C/c2ccc(O)cc2O)c1`, the inhibition is 14%.

Consider `O=C(NC1CCCC1)C(c1ccncc1)N(Cc1ccccc1)C(=O)Cc1cccs1` (stereo not drawn), for which the inhibition was -0.83%.

As for `Cc1nnsc1-c1onc(C)c1C(=O)Nc1cc(Cl)cc(Cl)c1`, the inhibition is 13.8%.

Consider `O=C(O)c1ccc(Cl)c(S(=O)(=O)NCc2cccnc2)c1`, for which the inhibition was -9.62%.

As for `Cc1cccc(C)c1NC(=O)c1ccc(-c2ccc(Cl)cc2Cl)o1`, the inhibition was 23%.

Take `Cc1cccc(Nc2ncnc(N)c2[N+](=O)[O-])n1`: the inhibition is 4.32%.

In the case of `CN(C)S(=O)(=O)c1cccc(-c2nn(-c3ccccc3)cc2/C=C(\C#N)c2nc3ccccc3[nH]2)c1`, the inhibition was -4.19%.

Consider `O=C1OCCC1Sc1nnc(-c2ccc(Cl)cc2Cl)o1` (stereo not drawn), for which the inhibition was 1.16%.

`COc1ccc(-c2csc(NC(=O)c3ccc(S(=O)(=O)N4CCc5ccccc5C4)cc3)n2)cc1`: the inhibition is 24.1%.

In the case of `CC(=O)N(Cc1ccc(F)cc1)C1=C(NCc2ccccc2)C(=O)c2ccccc2C1=O`, the inhibition is 31.9% (active).

Turning to `COc1cc(C(=O)Nc2nc(-c3cccs3)cs2)cc(OC)c1OC`, the inhibition was -21.8%.

Regarding `O=C(Nc1ccccc1C(=O)Nc1nnc(C(F)(F)F)s1)c1ccccc1Cl`, the inhibition is 11%.

Take `Cc1cccc(C2(c3cccc(C)c3)CC2C(=O)Nc2ccc([N+](=O)[O-])cc2O)c1` (stereo not drawn): the inhibition is 8.99%.

As for `Cc1cccc(Nc2nc(N)c([N+](=O)[O-])c(N3CC(C)CC(C)C3)n2)c1` (stereo not drawn), the inhibition is 15.7%.

With `Clc1ccc(SCc2cc(N3CCOCC3)nc(-c3ccccn3)n2)cc1`, the inhibition was 1.33%.

Take `Cc1cc(=O)oc2cc(NC(=O)COc3cccc(C(F)(F)F)c3)ccc12`: the inhibition is -7.4%.

`Cc1noc(C)c1CN1C(=O)NC2(CCCCCCC2)C1=O`: the inhibition is -10.4%.

As to `O=C(Nc1ccc(N2CCN(c3ncccc3C(F)(F)F)CC2)nc1)c1cccs1`, the inhibition was 7.03%.

Regarding `O=C(NCCc1ccccn1)C(F)(F)C(F)(F)C(F)(F)C(F)(F)C(F)(F)C(F)(F)C(F)(F)C(F)F`, the inhibition was -4.16%.

In the case of `Cc1ccc2occ(/C=N/NC(=O)c3ccccc3Br)c(=O)c2c1`, the inhibition was 28.5%.

Take `CCSc1ccccc1C(=O)NCc1ccc2c(c1)OCO2`: the inhibition is -10.1%.
